CRFR2-BP ag: agonists of CRF-BP/CRF-R2 complex, primary screen, cell-based, HEK293, calcium dye fluorescence, uHTS; CRF-binding protein / CRF receptor 2 complex (human); 350,000 tested, 0.46% active; activation, % at 13.2 µM; calcium dye fluorescence (FLIPR); percent of saturating CRF peptide response; AID 588473, 2011;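 active = activation of at least 50%, plus an integration ratio under a set limit after plate pattern correction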;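 also: plate controls were neutral control wells without compound for no effect and CRF at EC100 for full effect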
NR3A LBD binder: binders of NR3A ligand-binding domain, primary screen, biophysical, differential scanning fluorimetry, uHTS; NR3A LBD differential scanning fluorimetry, Tm shift; 0% = protein alone, 100% = glycine-bound protein; 340,000 tested, 2.5% active; Tm shift relative to glycine control, % at 25 µM; AID 1259313, 2017; Glutamate receptor ionotropic, NMDA 3A (GRIN3A) ligand-binding domain;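 active = melting temperature shift of at least 10% of the positive control shift, at one fixed dose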
MPTP block: mitochondrial permeability transition pore inhibitors, primary screen, biochemical, isolated mouse mitochondria, absorbance | Ca2+ swelling absorbance, 30 min | inhibition, % at 10 µM | 360,000 tested, 1.4% active | AID 602449, 2012;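 active = inhibition of 50% or more, scaled per plate between neutral and stimulator controls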;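 also: 0% = DMSO wells given calcium and 100% = 1 mM EGTA wells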
TMEM16A act: TMEM16A chloride channel activators or potentiators, primary screen, cell-based, HTS | Anoctamin-1 (Mus musculus), Q8BHY3 | HEK293 TMEM16A/YFP-H148Q/I152L, iodide quench fluorescence; active compounds read low | B-score at 10 µM | 340,000 tested, 0.3% active | AID 623877, 2012;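 active = fluorescence-ratio B-score plate-corrected deviation score at least 3 library SD below zero, with starting fluorescence score within 5 deviations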;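 also: channel opened by trigger with iodide after compound preincubation; score built on the fluorescence ratio of max minus min over baseline; more negative score means more quench and so TMEM16A activation or potentiation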
Target sequence (Q8BHY3 whole entry, looked up): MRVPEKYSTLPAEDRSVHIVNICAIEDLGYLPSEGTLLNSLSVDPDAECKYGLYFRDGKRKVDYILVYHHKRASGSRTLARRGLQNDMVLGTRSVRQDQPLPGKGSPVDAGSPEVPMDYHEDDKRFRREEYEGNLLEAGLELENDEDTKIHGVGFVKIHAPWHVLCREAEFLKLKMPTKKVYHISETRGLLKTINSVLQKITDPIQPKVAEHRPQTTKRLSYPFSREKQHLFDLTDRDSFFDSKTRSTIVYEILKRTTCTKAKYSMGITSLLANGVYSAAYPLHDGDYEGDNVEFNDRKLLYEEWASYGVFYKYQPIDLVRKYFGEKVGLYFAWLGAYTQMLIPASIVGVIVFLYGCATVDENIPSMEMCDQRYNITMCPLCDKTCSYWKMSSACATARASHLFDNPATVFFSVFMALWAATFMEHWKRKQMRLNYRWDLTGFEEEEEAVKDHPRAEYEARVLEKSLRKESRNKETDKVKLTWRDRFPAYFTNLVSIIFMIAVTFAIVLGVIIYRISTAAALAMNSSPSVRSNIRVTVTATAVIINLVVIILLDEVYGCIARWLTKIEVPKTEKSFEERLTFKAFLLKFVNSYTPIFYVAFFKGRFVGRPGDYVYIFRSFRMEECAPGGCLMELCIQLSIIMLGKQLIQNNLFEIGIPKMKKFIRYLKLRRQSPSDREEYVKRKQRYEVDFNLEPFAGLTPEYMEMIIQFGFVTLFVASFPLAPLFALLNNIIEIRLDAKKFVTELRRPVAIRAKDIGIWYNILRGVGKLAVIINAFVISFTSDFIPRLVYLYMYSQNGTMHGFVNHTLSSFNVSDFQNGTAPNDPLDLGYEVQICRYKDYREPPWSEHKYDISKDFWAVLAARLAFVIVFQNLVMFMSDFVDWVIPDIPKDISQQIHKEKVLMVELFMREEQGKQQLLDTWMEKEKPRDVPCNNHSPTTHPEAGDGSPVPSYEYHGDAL
ANO1 block: TMEM16A chloride channel inhibitors, primary screen, cell-based, HTS; Anoctamin-1 (Mus musculus), Q8BHY3; HEK293 TMEM16A/YFP iodide influx fluorescence, ionomycin; normalized B-score (activity score, 25-100; higher = stronger inhibition) at 10 µM; 310,000 tested, 1.2% active;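 active = ratio plate-corrected score three or more library SD toward inhibition, starting fluorescence score within five deviations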;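 also: score derived from kinetic fluorescence span divided by baseline fluorescence per well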
CRFBP-R2 block: antagonists of CRF-BP/CRF-R2 complex, primary screen, cell-based, HEK293, calcium dye fluorescence, uHTS | inhibition, % at 11.8 µM | CRF-induced calcium fluorescence | 350,000 tested, 0.59% active;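 active = inhibition of the ligand-induced calcium signal above about 50% at the single tested concentration, limit read from the data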
The depositor's hits bear a star; i = inactive; . = not tested or not shown. Hits are enriched below; roughly 5.1% of the tested compounds scored in any of these assays.

SMILES	CRFR2-BP ag	NR3A LBD binder	MPTP block	TMEM16A act	ANO1 block	CRFBP-R2 block
C#CC1(O)C=CC2C3CCC4=CC(=O)CCC4C3CCC21CC (stereo unspecified)	-10	-3	1	i	i	9
CCOC(=O)c1ccc2[nH]c(-c3ccc(S(=O)(=O)F)cc3)cc(=O)c2c1	5	24*	0	i	i	9
Cc1ccccc1N1C(=O)NC(=O)/C(=C\c2ccc3c(c2)CCCN3Cc2ccccc2)C1=O	58*	-18	37	i	i	-174
Cc1ncc([N+](=O)[O-])n1CCOC(N)=O	0	3	0	i	i	67*
O=[N+]([O-])c1ccc(-[n+]2c(-c3ccccc3)cc(-c3ccccc3)cc2-c2ccccc2)cc1	69*	0	0	i	i	-19
C=CCn1c(O)c(/C(C)=N/N2CCCCCC2)c(=O)[nH]c1=O	-2	14*	0	i	i	0
CC[C@H]1CN(C)CCc2c([nH]c3ccccc23)C(=O)C[C@@H]1/C(=C\OC)C(=O)OC	0	-2	0	i	i	-9
CCC1C=CC=CC[C@H](C)[C@@H](O)[C@](C)(O)C(=O)[C@@H](C)[C@H](O)[C@@H](C)C(=O)[C@H](C)[C@@H](O)[C@H](C)C=CC(=O)OC2[C@@H](C)C(CC1)OC1(CC[C@@H](C)C(C[C@H](C)O)O1)[C@@H]2C (stereo partly specified)	.	.	.	.	25*	.
CCOC(=O)c1c(C)n(Cc2ccccc2)c2ccc(OCC(O)Cn3nc(C)cc3C)cc12 (stereo unspecified)	3	-1	2	i	100*	-14
CCOC(=O)c1c(C)n(Cc2ccccc2)c2ccc(O)cc12	0	-7	2	i	i	-2
CNC1(c2ccc(F)cc2)CCCCC1	47	3	-1	i	.	88*
O=C1NC(=O)N(c2ccccc2F)C(=O)/C1=C/c1ccc(Sc2nc3ccccc3[nH]2)o1	24	102*	38	i	i	-44
O=[N+]([O-])c1ccc2c(c1)Cc1cc(O)ccc1-2	-2	14*	1	i	.	17
CC1CCC(NC(=O)CNC(=S)N2CC3CC(C2)c2cccc(=O)n2C3)CC1 (stereo unspecified)	-1	0	0	i	i	10
Cc1cc(/C=C2\C(=O)NC(=O)N(c3cccc(Br)c3)C2=O)c(C)n1C	97*	-3	-9	i	i	-159
CC1CCCCC1NC(=O)CNC(=S)N1CC2CC(C1)c1cccc(=O)n1C2 (stereo unspecified)	3	-3	1	i	i	-9
COc1ccc(-[n+]2c(-c3ccccc3)cc(-c3ccccc3)cc2-c2ccccc2)cc1	-1	-3	.	.	100*	-14
COC(=O)C1=C(c2ccc(OC(F)(F)F)cc2)C[C@@H]2CC[C@H]1N2C(=O)NCc1cc(C)oc1C(F)(F)F	1	-3	1	i	.	19
C1CC2OC2CC1C1CO1 (stereo unspecified)	4	0	0	i	.	14
CN1C(=O)NC(=O)C2(CCCC2)C1=O	-1	-1	-2	i	.	3
CCCCCn1c(N)c(C(=O)NCc2cccs2)c2nc3ccccc3nc21	0	10	.	.	i	-34
CCOC(=O)C(NC(=O)C(Cc1ccc(N(CCCl)CCCl)cc1)NC(C)=O)C(C)C (stereo unspecified)	1	0	-1	i	i	9
C[C@H]1OC[C@@H](C[N+](C)(C)C)O1	38	2	1	-13*	i	-18
CCCN1CCC(NC2CCC(O)CC2)CC1 (stereo unspecified)	-3	0	0	i	i	5
CC1=NCCc2c1[nH]c1cc(O)ccc21	220*	2	-2	i	i	-209
SMILES	CRFR2-BP ag	NR3A LBD binder	MPTP block	TMEM16A act	ANO1 block	CRFBP-R2 block
CCCCn1c(O)c(C(CC)=Nc2ccc(OC)cc2OC)c(=O)[nH]c1=O	2	-2	9	i	25*	-15
C[C@@H]1CN([C@@H](C)CO)C(=O)CCCn2nncc2CO[C@H]1CN(C)C(=O)Oc1ccc2ccccc2c1	0	.	0	.	.	-15
CCCCn1c(O)c(C(CC)=Nc2ccc(OCC)cc2)c(=O)[nH]c1=O	0	1	10	i	i	-10
CC(C)(C)c1cc([N+](=O)[O-])cc(C(C)(C)C)c1O	68*	-15	.	.	100*	63*
CC(C)N1C(=O)/C(=C/C=C/c2ccco2)C(=O)N(Cc2ccco2)C1=O	5	-3	1	i	i	-18
C[C@]12CC[C@H](O)CC1=CC(=O)C1C2CC[C@]2(C)C(=O)[C@H](O)CC12 (stereo partly specified)	3	-10	0	i	.	-15
COc1cccc(N2CCN(Cc3cccc(Cl)c3)CC2)c1	-1	13*	0	i	i	-14
CC(C)[C@H]1C(=O)O[C@@H]2CCN3CC=C(COC(=O)[C@](C)(O)[C@]1(C)O)[C@H]23	4	2	1	i	i	5
O=C(COc1ccccc1)N1CCN(CC2CC=CCC2)CC1 (stereo unspecified)	0	1	1	i	i	-1
Cc1nc2c(c(=O)[nH]1)C(c1ccccc1Cl)c1c(c3ccccc3oc1=O)O2 (stereo unspecified)	0	0	.	.	i	-6
Brc1ccc(Oc2ccc(Br)cc2Br)c(Br)c1	4	-1	2	i	.	13
Clc1cnc(Oc2ccc(Oc3ncc(Cl)cc3Cl)cc2)c(Cl)c1	0	-1	2	i	i	72*
COc1ccc(N2C(=O)C(=O)N(c3ccc(OC)cc3)P2(=O)N(CCCl)CCCl)cc1	1	0	0	i	.	6
COc1ccc(OCC(=O)N2CCN(Cc3ccc(SC)cc3)CC2)cc1	1	-1	-1	i	100*	18
CCC1(O)CCC2C3CCC4=CC(=O)CCC4C3CCC21CC (stereo unspecified)	-4	-3	2	-4.8*	.	-22
